Test results from PubChem BioAssay AID1159580 (chemical genetic matrix, 2015).
Out of some 5,500 compounds screened, about 2,000 (36%) were called active. Roughly 18% stayed inconclusive and do not appear here. No stated cut-off is given here; in the data, active means normalized growth mostly below about 0.91 (no sharp cut-off); inconclusive means no clear call, values can overlap the other calls; inactive means mostly above about 0.92. The list shows a part of the results.

Assay: chemical genetic growth profiling, strain panel (AID 1159580);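 further: tested at 20 µM; growth read once vehicle control cultures reached saturation at 30 °C; 1 = growth at the plate median or of vehicle wells; lower values mean less growth of the strain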
Settings: growth OD

Measured: normalized growth

NC(=O)c1ncn([C@@H]2O[C@H](CO)[C@@H](O)[C@H]2O)c1O
inactive: S. cerevisiae deletion strains, locus YAL013W, strain DEP1, active compounds read low 1 | S. cerevisiae deletion strains, locus YBR021W, strain FUR4, active compounds read low 1.02 | S. cerevisiae deletion strains, locus YBR229C, strain ROT2, active compounds read low 1.01 | S. cerevisiae deletion strains, locus YCL029C, strain bik1, active compounds read low 1.01 | S. cerevisiae deletion strains, locus YDL035C, strain GPR1, active compounds read low 1.02 | S. cerevisiae deletion strains, locus YDL074C, strain BRE1, active compounds read low 0.978 | S. cerevisiae deletion strains, locus YDL101C, strain DUN1, active compounds read low 1 | S. cerevisiae deletion strains, locus YDL134C, strain PPH21, active compounds read low 1 | S. cerevisiae deletion strains, locus YDL185W, strain tfp1, active compounds read low 1.01 | S. cerevisiae deletion strains, locus YDL192W, strain arf1, active compounds read low 1.01 | S. cerevisiae deletion strains, locus YDR101C, strain arx1, active compounds read low 1.01 | S. cerevisiae deletion strains, locus YDR150W, strain NUM1, active compounds read low 0.997 | S. cerevisiae deletion strains, locus YDR162C, strain NBP2, active compounds read low 0.983 | S. cerevisiae deletion strains, locus YDR318W, strain mcm21, active compounds read low 1.03 | S. cerevisiae deletion strains, locus YDR388W, active compounds read low 1 | S. cerevisiae deletion strains, locus YDR502C, strain sam2, active compounds read low 0.999 | S. cerevisiae deletion strains, locus YEL061C, strain CIN8, active compounds read low 1 | S. cerevisiae deletion strains, locus YER110C, active compounds read low 1.01 | S. cerevisiae deletion strains, locus YER155C, strain BEM2, active compounds read low 1 | S. cerevisiae deletion strains, locus YER167W, strain BCK2, active compounds read low 1.03 | S. cerevisiae deletion strains, locus YGL078C, strain dbp3, active compounds read low 0.984 | S. cerevisiae deletion strains, locus YGL086W, strain mad1, active compounds read low 1.02 | S. cerevisiae deletion strains, locus YGL248W, strain PDE1, active compounds read low 1.01 | S. cerevisiae deletion strains, locus YGR078C, strain PAC10, active compounds read low 1 | S. cerevisiae deletion strains, locus YGR135W, strain pre9, active compounds read low 0.988 | S. cerevisiae deletion strains, locus YGR229C, strain SMI1, active compounds read low 0.981 | S. cerevisiae deletion strains, locus YGR252W, strain gcn5, active compounds read low 1.01 | S. cerevisiae deletion strains, locus YHR030C, strain SLT2, active compounds read low 1.01 | S. cerevisiae deletion strains, locus YHR079C, strain IRE1 (second series), active compounds read low 1.02 | S. cerevisiae deletion strains, locus YHR094C, strain hxt1, active compounds read low 1.01 | S. cerevisiae deletion strains, locus YHR129C, strain ARP1, active compounds read low 1.01 | S. cerevisiae deletion strains, locus YHR200W, strain rpn10, active compounds read low 1.01 | S. cerevisiae deletion strains, locus YIL066C, strain RNR3, active compounds read low 1.01 | S. cerevisiae deletion strains, locus YIL073C, strain SPO22, active compounds read low 1.07 | S. cerevisiae deletion strains, locus YIL125W, strain kgd1, active compounds read low 1 | S. cerevisiae deletion strains, locus YIR030C, strain dcg1, active compounds read low 1.02 | S. cerevisiae deletion strains, locus YJL095W, strain BCK1, active compounds read low 0.994 | S. cerevisiae deletion strains, locus YJL134W, strain LCB3, active compounds read low 1.01 | S. cerevisiae deletion strains, locus YJL168C, strain set2, active compounds read low 1.01 | S. cerevisiae deletion strains, locus YJL187C, strain SWE1 (second series), active compounds read low 0.998 | S. cerevisiae deletion strains, locus YJR043C, strain POL32, active compounds read low 1.04 | S. cerevisiae deletion strains, locus YJR075W, strain HOC1, active compounds read low 0.974 | S. cerevisiae deletion strains, locus YKL009W, strain mrt4, active compounds read low 0.996 | S. cerevisiae deletion strains, locus YKL068W, active compounds read low 0.995 | S. cerevisiae deletion strains, locus YKL085W, strain MDH1 (second series), active compounds read low 1 | S. cerevisiae deletion strains, locus YKL085W, strain MDH1, active compounds read low 1 | S. cerevisiae deletion strains, locus YKL190W, strain CNB1, active compounds read low 1.01 | S. cerevisiae deletion strains, locus YKR001C, strain vps1, active compounds read low 1.02 | S. cerevisiae deletion strains, locus YLR039C, strain RIC1, active compounds read low 1.04 | S. cerevisiae deletion strains, locus YLR058C, strain SHM2, active compounds read low 1.01 | S. cerevisiae deletion strains, locus YLR102C, strain apc9, active compounds read low 1.02 | S. cerevisiae deletion strains, locus YLR262C, strain YPT6, active compounds read low 0.988 | S. cerevisiae deletion strains, locus YLR268W, strain sec22, active compounds read low 0.988 | S. cerevisiae deletion strains, locus YLR330W, strain CHS5, active compounds read low 1 | S. cerevisiae deletion strains, locus YLR342W, strain FKS1 (second series), active compounds read low 1.07 | S. cerevisiae deletion strains, locus YLR371W, strain rom2, active compounds read low 1.02 | S. cerevisiae deletion strains, locus YLR418C, strain cdc73, active compounds read low 0.979 | S. cerevisiae deletion strains, locus YML016C, strain PPZ1, active compounds read low 1 | S. cerevisiae deletion strains, locus YML032C, strain rad52, active compounds read low 1.03 | S. cerevisiae deletion strains, locus YML124C, strain tub3, active compounds read low 1.01 | S. cerevisiae deletion strains, locus YMR078C, strain ctf18, active compounds read low 1.02 | S. cerevisiae deletion strains, locus YMR223W, strain ubp8, active compounds read low 1.03 | S. cerevisiae deletion strains, locus YMR263W, strain SAP30, active compounds read low 0.991 | S. cerevisiae deletion strains, locus YMR307W, strain GAS1, active compounds read low 1.05 | S. cerevisiae deletion strains, locus YNL067W, strain RPL9B, active compounds read low 0.988 | S. cerevisiae deletion strains, locus YNL128W, strain TEP1, active compounds read low 0.977 | S. cerevisiae deletion strains, locus YNL153C, strain GIM3, active compounds read low 0.995 | S. cerevisiae deletion strains, locus YNL233W, strain BNI4, active compounds read low 0.99 | S. cerevisiae deletion strains, locus YNL250W, strain rad50, active compounds read low 1.01 | S. cerevisiae deletion strains, locus YNL271C, strain bni1, active compounds read low 1.01 | S. cerevisiae deletion strains, locus YNL298W, strain CLA4, active compounds read low 1.02 | S. cerevisiae deletion strains, locus YNL307C, strain MCK1, active compounds read low 1.05 | S. cerevisiae deletion strains, locus YNL322C, strain KRE1, active compounds read low 1.01 | S. cerevisiae deletion strains, locus YNR052C, strain pop2, active compounds read low 1.02 | S. cerevisiae deletion strains, locus YOL006C, strain TOP1, active compounds read low 1.06 | S. cerevisiae deletion strains, locus YOL012C, strain htz1 0.852 | S. cerevisiae deletion strains, locus YOL147C, strain pex11, active compounds read low 0.999 | S. cerevisiae deletion strains, locus YOR061W, strain CKA2, active compounds read low 1 | S. cerevisiae deletion strains, locus YOR069W, strain VPS5, active compounds read low 1.01 | S. cerevisiae deletion strains, locus YOR136W, strain idh2, active compounds read low 1.02 | S. cerevisiae deletion strains, locus YOR144C, strain elg1, active compounds read low 1 | S. cerevisiae deletion strains, locus YOR184W, strain ser1, active compounds read low 1.06 | S. cerevisiae deletion strains, locus YOR316C, strain cot1, active compounds read low 1.01 | S. cerevisiae deletion strains, locus YPL055C, strain LGE1, active compounds read low 0.946 | S. cerevisiae deletion strains, locus YPL241C, strain CIN2, active compounds read low 1 | S. cerevisiae deletion strains, locus YPR119W, strain clb2, active compounds read low 1.01 | S. cerevisiae deletion strains, locus YPR141C, strain kar3, active compounds read low 1.01 | S. cerevisiae deletion strains, locus YPR163C, strain tif3, active compounds read low 1.01 | S. cerevisiae deletion strains, locus YPR167C, strain met16, active compounds read low 1.01 | S. cerevisiae deletion strains, strain wtn01, active compounds read low 0.997 | S. cerevisiae strains, strain wild type, active compounds read low 1.02
